Hits are enriched below; roughly 11% of the tested compounds scored in any of these assays.
AmpC no deterg: qHTS Inhibitors of AmpC Beta-Lactamase (assay without detergent). AmpC nitrocefin hydrolysis, absorbance 480 nm, 0.0001% Triton. Potency, µM (series often up to 57.1 µM), for the others: at the highest dose activity change, negative = inhibition, most hits filed as inhibitors. 330,000 compounds, 0.52% hits;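 also: plate controls were no compound for no effect and no enzyme for full effect; nearly all actives have a fitted effect of over 20% in size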
Target sequence (P00811 whole entry, looked up): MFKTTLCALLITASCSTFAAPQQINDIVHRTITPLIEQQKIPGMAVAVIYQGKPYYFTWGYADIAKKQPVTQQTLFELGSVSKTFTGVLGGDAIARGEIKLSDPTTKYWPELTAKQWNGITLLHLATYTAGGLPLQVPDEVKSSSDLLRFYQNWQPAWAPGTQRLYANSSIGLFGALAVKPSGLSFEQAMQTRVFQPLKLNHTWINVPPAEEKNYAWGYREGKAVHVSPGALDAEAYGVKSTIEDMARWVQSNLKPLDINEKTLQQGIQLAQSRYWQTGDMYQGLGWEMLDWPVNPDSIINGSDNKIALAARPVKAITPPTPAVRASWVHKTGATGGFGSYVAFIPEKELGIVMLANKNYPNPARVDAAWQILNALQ
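AmpC (5.3 nM in the dispensed reagent) in 20 mM phosphate pH 7.0 with 0.01% (detergent screen) or 0.0001% Triton X-100 was preincubated with compounds for 15 min at room temperature. Nitrocefin was then added from an 800 uM solution, and hydrolysis was followed at 480 nm.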
Pf growth 96h: Primary qHTS for delayed death inhibitors of the malarial parasite plastid, 96 hour incubation. 320,000 compounds, 6.9% hits. Potency, µM (titrated, usually from 28.7 µM), for inactives: at the highest dose activity change, negative = inhibition, usual class: inhibitors. P. falciparum luciferase reporter growth, 96 h
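Erythrocytes infected with luciferase-expressing P. falciparum were dispensed at 2% hematocrit and 0.05% parasitemia (final), then incubated with compounds 96 hours at 37 C in 5% CO2. Luminescence after detection reagent addition reported growth.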
AMA1 RON2 block: qHTS for Inhibitors of AMA1-RON; Towards Development of Antimalarial Drug Lead: Primary Screen. Plasmodium falciparum AMA1 (3D7) - RON2 peptide interaction. AlphaScreen AMA1-biotinylated RON2 peptide binding. Potency, µM (highest dose often 58.2 µM), for inactives: top-dose activity change, negative = inhibition, actives largely listed as inhibitors. 360,000 compounds, 0.2% hits. AID 720542, 2013;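 also: 0% = vehicle wells and -100% = peptide control; nearly all actives have a fitted effect of over 45% in size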
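AMA1 (3D7) with his tag at 25 nM final met compounds first, then biotinylated RON2 peptide at 25 nM; detection used donor plus acceptor beads, 10 µg/mL apiece, read by AlphaScreen after 30 min at room temperature.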
Pf growth 48h: Primary qHTS for delayed death inhibitors of the malarial parasite plastid, 48 hour incubation; P. falciparum luciferase growth in erythrocytes, 48 h; Potency, µM (top dose mostly 28.7 µM), inactives show top-dose activity change, negative = inhibition, usual class: inhibitors; 310,000 compounds, 5.9% hits; AID 504832, 2011
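Read-out is firefly luciferase luminescence from an integrated reporter in P. falciparum, so falling signal marks reduced parasite growth. Infected erythrocytes were at 2% hematocrit and 0.1% parasitemia (final) in Albumax-supplemented RPMI 1640.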
AmpC inh detg: qHTS Inhibitors of AmpC Beta-Lactamase (assay with detergent); P00811; AmpC hydrolysis of nitrocefin, absorbance 480 nm, 0.01% Triton; Potency, µM (highest dose often 114 µM), without a hit: at the top dose activity change, negative = inhibition, actives largely listed as inhibitors; 370,000 compounds, 0.041% hits; AID 485294, 2010;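 also: 0% = no-compound wells and -100% = no-enzyme wells; nearly all actives have a fitted effect of over 25% in size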
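AmpC (5.3 nM in the dispensed reagent) in 20 mM phosphate pH 7.0 with 0.01% (detergent screen) or 0.0001% Triton X-100 was preincubated with compounds for 15 min at room temperature. Nitrocefin was then added from an 800 uM solution, and hydrolysis was followed at 480 nm.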
HCV inh: qHTS Assay for Inhibitors of Hepatitis C Virus (HCV); Huh7.5.1 HCVcc-Cre infection, luciferase reporter, 44 h; 340,000 compounds, 3.4% hits; Potency, µM (top dose mostly 41.8 µM), for inactives: at the highest dose activity change, negative = inhibition, hits mostly inhibitors; AID 651820, 2012
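1,000 cells/well; 4 h culture; + compound; + HCVcc-Cre (~0.5 moi); 44 h; luciferase substrate, RT 15 min; read 15 sec.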
* marks the source's active call; other numbers are inactive results; ? = inconclusive; / = not tested or not shown; [ ] = remark or other dose. Calls follow the shape of the dose curve; as a rule, active = well fitted curve in the direction sought with a large enough effect; inconclusive = small, poorly fitted or top-dose-only effect, or another doubt; inactive = no such curve, though single readings can be large; an effect the other way counts as inactive or inconclusive. Unless noted, % is scaled to controls: 0 for no effect and ±100 for the full control effect; potency is read from the fitted curve at half-maximal effect.

SMILES	AmpC no deterg	Pf growth 96h	AMA1 RON2 block	Pf growth 48h	AmpC inh detg	HCV inh
Cc1[nH]n2c(=O)cc(-c3ccc([N+](=O)[O-])cc3)nc2c1-c1ccccc1	/	/	7.2%	/	/	10µM*
O=C(O)CC1=C(c2ccc(F)cc2)CCC1=O	-10.9%	6.57µM*	-4.3%	-8.8%	?	-3.4%
Cc1cccc(NC(=O)CSc2nc(NS(=O)(=O)c3ccccc3)cc(=O)[nH]2)c1	-28.7%	10.4µM*	-1.4%	0.0%	-6.5%	-5.7%
CCc1ccc2nc(N(CCN(CC)CC)C(=O)c3ccco3)sc2c1	/	/	/	/	19.2%	/
CC1=NN(C(N)=S)C(=O)C1N=Nc1ccc(F)cc1 (configuration not stated)	-15.1%	19.2%	98.4%	1.85µM*	5.0%	1.9%
CCC(=O)N(CC)c1nc(-c2cc(OC)ccc2OC)cs1	-2.7%	-30.0%	5.2%	11.7µM*	-17.9%	?
COc1ccc(/C(N)=N/OC(=O)c2ccc3c(c2)OCO3)cc1OC	-12.5%	?	1.8%	?	-8.4%	8.91µM*
CC(=O)NCCNC(=O)c1ccc2c(=O)n(CCc3ccccc3)c(=O)[nH]c2c1	/	/	/	/	-5.1%	/
Cc1ccc(N2C(=O)CSC23C(=O)N(CC(=O)NCc2ccccc2)c2ccccc23)cc1 (configuration not stated)	/	/	/	/	-5.8%	/
COCCCNC(=O)CSc1nc2ccccc2c(=O)n1CCCN1CCCCC1	-12.4%	16.9%	9.2%	22.2%	-4.3%	8.2%
CCOc1ccccc1CNC(=O)CCCN1C(=O)c2cccnc2Oc2ccc(Cl)cc21	/	/	/	/	1.2%	/
N/C(=N\OC(=O)C1CC1)c1ccc([N+](=O)[O-])s1	-15.7%	6.57µM*	-25.9%	?	-3.3%	-12.1%
Cc1nc(-c2ccccc2)sc1CCNC(=O)c1ccco1	/	/	/	/	2.0%	/
Cc1ccc(Nc2cc(C)nc3ccccc23)c(C)c1	/	/	-5.1%	/	/	31.6µM*
O=C(NCCCl)Nc1ccccc1OCCOc1ccccc1NC(=O)NCCCl	5.8%	2.08µM*	5.4%	2.08µM*	-11.4%	?
CCCCN(C)CCNC(=O)c1nn(-c2ccc(OC)c(Cl)c2)c(=O)c2c1c1ccccc1n2C	/	/	/	/	1.9%	/
CCc1cccc(C)c1NC(=O)C(CC)Sc1nc2ccncc2[nH]1 (configuration not stated)	/	/	/	/	12.7%	/
CC(C)(C)c1cc(CN2CCN(CCO)CC2)cc(C(C)(C)C)c1O	-4.7%	?	3.0%	3.8%	-0.2%	24.5%
Cc1ccc(C23CC4CC(CC(CN)(C4)C2)C3)cc1	47.6%	?	4.1%	10.4µM*	-11.1%	?
Cc1cccc(CN2C(=O)c3ccccc3Sc3ccc(C(=O)NC4CCCCC4)cc32)c1	/	/	/	/	8.5%	/
COc1cccc(OC)c1-c1nn2c(-c3cc(-c4ccccc4)n[nH]3)nnc2s1	29.9%	-20.9%	-23.4%	2.08µM*	?	?
CC(=O)c1cccc(NC(=O)Cn2cnc(S(=O)(=O)N3CCCCC3)c2)c1	-14.1%	23.5%	-7.1%	1.1%	-5.3%	4.7%

Screening data from PubChem.
